Measurements taken from PubChem BioAssay AID493169 (National Center for Advancing Translational Sciences (NCATS), 2011).
Results filed as inconclusive are left out. The source made the active and inactive calls. The call rests on the fitted dose curve; in most records, active means well fitted inhibition curve with a large enough effect; inconclusive means small, poorly fitted or top-dose-only effect; inactive means flat fitted curve, though single readings scatter.

experiment: CHOP2 Reporter Counterscreen Assay for Inhibitors of Ubiquitin-specific Protease USP2a; details: purified enterokinase, fluorogenic substrate, 485/531 nm; series mostly up to 38.3 µM; activity change, negative = inhibition: at the top concentration;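 further: activated enterokinase alone at 50 pM in a cell-free format rather than USP2a or CHOP2; nearly all actives have a fitted effect of over 55% in size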
Method in brief: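 Cell-free counterscreen with pre-activated enterokinase alone (50 pM final) in 20mM Tris-HCl pH 8.0, 2mM CaCl2, 2mM beta-mercaptoethanol, 0.05% CHAPS; compound preincubation 30 min RT, reporter substrate 25nM final, fluorescence read after 10 min (Ex 485/Em 531).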
On the % scale 0 is the no-effect control and ±100 the full control effect; potency means the concentration at half of the fitted maximal effect.

| Compound | activity change, negative = inhibition | Potency |
| --- | --- | --- |
| COc1cc(C2C(C#N)=C(N)Oc3c2ccc2ccccc32)ccc1OCC(=O)Nc1cccc(C)c1 (stereo not given) | 2.73% (inactive) | – |
| C/C(CC(=O)N1CCCC1)=N\NC(=O)c1cc2ccccc2cc1O | -3.58% (inactive) | – |
| CCOC(=O)N1CCN(C(=O)c2cc3c(ccc4ccccc43)oc2=O)CC1 | -1.78% (inactive) | – |
| Cn1c(=O)[nH]c(=O)c2c1nc(NCc1ccccc1)n2CCCc1ccccc1 | 1.28% (inactive) | – |
| CCn1c(=O)c(C(=O)Nc2ccccc2S(N)(=O)=O)c(O)c2ccccc21 | – | 11.2 µM (active) |
| COc1ccccc1C(=O)n1nc(-c2cccnc2)nc1NCc1ccccc1 | – | 1 µM (active) |
| N#CNC(=Nc1cccc(F)c1)SCc1cccc(F)c1 | 4.07% (inactive) | – |
| COC(=O)c1ccc(NC(=O)CSC2=Nc3ccccc3C3CC=NN23)cc1 (stereo not given) | -1.25% (inactive) | – |
| CCCCCCCCCCOC(=O)Cn1c(COc2ccc(OC)cc2)[n+](C)c2ccccc21 | – | 10 µM (active) |
| O=C(CCN1C(=O)/C(=C\c2ccco2)SC1=S)Nc1ccc(C(=O)O)c(O)c1 | – | 10 µM (active) |
| CCOc1ccc(Cn2c(=O)sc3ccccc32)cc1OC | 2.91% (inactive) | – |
| CCC1=[N+](CC(=O)c2ccc(Br)cc2)CCn2c(C)ccc21 | -22% (inactive) | – |
| O=C1c2ccccc2C(=O)N1CCCCn1c(=O)oc2ccccc21 | 0.299% (inactive) | – |
| CCCn1c(C)cc(C)c(C#N)c1=O | 0.326% (inactive) | – |
| O=C(Nc1cccc(S(=O)(=O)N2CCCC2)c1)c1cncc(Br)c1 | -5.75% (inactive) | – |
| CCCSCCCNC(=O)CC1Oc2ccccc2NC1=O (stereo not given) | -2.32% (inactive) | – |
| O=c1cc(CO)oc(CN2CCN(Cc3ccccc3)CC2)c1O | 5.35% (inactive) | – |
| CC(C)c1ccc(C2=C(O)c3ccccc3C(=O)C2=O)cc1 | 0.933% (inactive) | – |
| Cc1cc(C)c(NC(=O)C[N+](C)(C)CC(O)COc2cccc3ccccc23)c(C)c1 (stereo not given) | -4.33% (inactive) | – |
| COCCCNCCCOc1ccc(C)cc1Br | 6.77% (inactive) | – |

| Compound | activity change, negative = inhibition | Potency |
| --- | --- | --- |
| CCOC(=O)c1[nH]c2ccc(OC)cc2c1NC(=O)CCN1CCC(C)CC1 | 4.08% (inactive) | – |
| Cc1cc(C)n2nc(S(=O)(=O)NCCc3ccccc3)nc2n1 | -2.84% (inactive) | – |
| CC1=C(C(=O)OC(C)C)C(C)C(C(=O)OC(C)C)=C(C)N1 | 1.59% (inactive) | – |
| CCOc1ccc(Cn2nnc(C(=O)NCc3ccccc3)c2N)cc1 | 0.856% (inactive) | – |
| Cc1ccc(-c2c(C)n([O-])c3c([n+]2=O)CCC3)o1 | 3.46% (inactive) | – |
| Cc1ccc2oc(=O)c3cnn(CC(=O)NCCCOC(C)C)c3c2c1 | -0.662% (inactive) | – |
| Cc1ccc(NC(=O)c2onc(C)c2Cl)cc1 | -0.102% (inactive) | – |
| O=C(O)c1cccc(S(=O)(=O)NNc2ccccc2C(F)(F)F)c1 | -1.31% (inactive) | – |
| CCc1cc(C(=O)N=Nc2c(O)[nH]c3ccc([N+](=O)[O-])cc23)c2ccccc2n1 | – | 8.91 µM (active) |
| Cc1cc(C(=O)Nc2ccccc2N2CCOCC2)c2ccccc2n1 | 0.16% (inactive) | – |
| O=C(COC(=O)c1ccc(NS(=O)(=O)c2cccs2)cc1)Nc1nc2c(F)c(F)c(F)cc2s1 | – | 10 µM (active) |
| CCN(CC)S(=O)(=O)c1ccc(Cl)c(NC(=O)COC(=O)c2c(C)noc2C)c1 | 0.267% (inactive) | – |
| Cc1ccc(CNC(=O)CCNS(=O)(=O)c2ccc(C)cc2)cc1 | 2.86% (inactive) | – |
| COc1cc2cc(CN(CCN3CCCC3)C(=O)Nc3ccc(F)cc3)c(=O)[nH]c2cc1OC | -2.32% (inactive) | – |
| C=CC[C@@H](CC(=O)N(CCO)Cc1ccccc1)C(=O)NCCOC(=O)[C@H](CC=C)CC(=O)OC(C)(C)C | 4.41% (inactive) | – |
| O=S(=O)(c1ccccc1)N(CC1CO1)c1cc(Cl)ccc1Cl (stereo not given) | 2.84% (inactive) | – |
| Cn1c(C(=O)NCCN2CCOCC2)cc2c(=O)n(C)c3ccccc3c21 | -0.0744% (inactive) | – |
| CS(=O)(=O)c1nc(-c2ccc(Br)cc2)cc(-c2ccccc2)c1C#N | 0.429% (inactive) | – |
| O=S(=O)(NC1CCSc2ccccc21)c1ccccc1 (stereo not given) | -0.783% (inactive) | – |
| CCCCCCCCCS(=O)(=O)N/N=C/c1cccc([N+](=O)[O-])c1 | -2.63% (inactive) | – |
